The whole screen tested about 410,000 compounds, of which about 6,400 (1.6%) were called active. Another 20% or so got no clear call; they are omitted. For the sample, actives were picked, then their nearest neighbours and some compounds at random. Values without a mark were called inactive. The call rests on the fitted dose curve; in most records, active means well fitted inhibition curve with a large enough effect; inconclusive means small, poorly fitted or top-dose-only effect; inactive means no such curve, though single readings can be large or run the other way. Peptide text beside a SMILES is read from it. * marks the point of attachment. Bz = O=C(c1ccccc1)*
On the % scale 0 is the no-effect control and ±100 the full control effect; potency means the concentration at half of the fitted maximal effect.

Glucagon-like peptide 1 receptor (Homo sapiens), sequence (P43220 whole entry, looked up): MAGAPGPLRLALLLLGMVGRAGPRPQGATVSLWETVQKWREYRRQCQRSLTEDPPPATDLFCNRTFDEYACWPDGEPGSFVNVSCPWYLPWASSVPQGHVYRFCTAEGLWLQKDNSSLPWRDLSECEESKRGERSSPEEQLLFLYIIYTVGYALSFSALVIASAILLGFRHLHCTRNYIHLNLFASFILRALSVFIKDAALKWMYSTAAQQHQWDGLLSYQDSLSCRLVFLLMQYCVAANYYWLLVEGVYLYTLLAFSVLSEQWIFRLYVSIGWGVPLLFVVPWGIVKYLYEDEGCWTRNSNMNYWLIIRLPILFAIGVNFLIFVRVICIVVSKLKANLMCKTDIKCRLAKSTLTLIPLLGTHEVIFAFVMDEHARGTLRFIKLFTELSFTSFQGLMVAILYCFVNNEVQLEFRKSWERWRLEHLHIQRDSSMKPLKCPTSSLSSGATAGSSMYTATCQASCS

The test has as its target Glucagon-like peptide 1 receptor (Homo sapiens) (UniProt P43220). In words: qHTS of GLP-1 Receptor Inverse Agonists (Inhibition Mode). Further: nearly all actives have a fitted effect of over 55% in size. The following applies: HEK293 GLP-1R CRE-luciferase, luminescence, 24 h, GLP-1R form is constitutively active; series mostly up to 38.3 µM; activity change, negative = inhibition: at the top concentration. The method, boiled down: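 Inverse agonism was detected as reduced cAMP-driven luciferase luminescence after 24 h compound treatment. The cells were HEK293 clones expressing constitutively active human GLP-1R with the reporter. Reporter-only and GPR119 cell lines served as counterscreen controls.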
For orientation: In qHTS, concentration-response curves come from the screen itself.
For `O=C(Nc1cccc(Cc2ccccc2)c1)Nc1ccc2nc([C@@H]3O[C@H](CO)[C@@H](O)[C@H](O)[C@H]3O)[nH]c2c1`, the “activity change, negative = inhibition” value was 4.05%.

Take `CC1(C)CC(=O)C=C(c2ccccc2CO)C1=O`: the “activity change, negative = inhibition” value is 7.06%.

With `CC(C)(C)NC(=O)Cn1nnc(-c2ccccc2Cl)n1`, the “activity change, negative = inhibition” value was 5.53%.

`CCc1ccc([C@@H]2CC(=O)[C@@H]3CN(S(=O)(=O)c4ccc(C)cc4)[C@H](c4ccc(Cl)cc4)C[C@@H]3N2S(=O)(=O)c2ccc(C)cc2)cc1`: the “activity change, negative = inhibition” value was 20.7%.

Regarding `COc1ccccc1CNC(=O)Cn1cc2c(n1)CCCC2`, the “activity change, negative = inhibition” value is 10.1%.

Turning to `O=S(=O)(c1cccc(C(F)(F)F)c1)N1c2ccccc2-n2cccc2C1c1cccnc1` (centres undefined), the Potency is 10 µM (active).

Take `Cc1cc(C)c2nc(N(CCN(C)C)C(=O)/C=C/c3cccs3)sc2c1`: the “activity change, negative = inhibition” value was 5.14%.

On to `Cc1ccc2sc(N(CCN(C)C)C(=O)/C=C/c3cccs3)nc2c1C`, for which the “activity change, negative = inhibition” value was 10.2%.

Take `CCCNC(=O)C1(C)CCCN(C(=O)c2cccc(OC(C)=O)c2C)C1` (centres undefined): the “activity change, negative = inhibition” value is 8.07%.

With `CCN(CC)C(=O)CN(c1cccc(OC)c1)S(=O)(=O)c1ccc(C)cc1`, the “activity change, negative = inhibition” value was -20.6%.

As to `COc1cccc(-c2cnc3c(NC(C)=O)cc(-c4cccc(NC(C)=O)c4)cn23)c1`, the “activity change, negative = inhibition” value was -20.2%.

`CCN(CC)CCN(C(=O)c1cccc([N+](=O)[O-])c1)c1nc2ccc(OC)cc2s1`: the “activity change, negative = inhibition” value was -24.3%.

`CCCCNC(=O)c1nc(C2CCN(S(=O)(=O)c3ccc(F)c(F)c3)CC2)oc1-c1cccc(C(F)(F)F)c1`: the “activity change, negative = inhibition” value is 28.4%.

Consider `CCCCNC(=O)OC1CC2CC1[C@H]1CCCCN1C2=O` (some centres undefined), for which the “activity change, negative = inhibition” value is -16.9%.

In the case of `O=C(NC(Cc1ccccc1)C(=O)N1CCCC1C(=O)O)c1ccccc1` (stereo not drawn) (Bz-Phe-Pro-OH; configuration not given here), the “activity change, negative = inhibition” value was 1.12%.

Take `C[C@@H]1CC2=C(C(=O)OC(C)(C)O2)[C@@H](C2CC2)O1`: the “activity change, negative = inhibition” value was 14.2%.

On to `CCCCN1C(=O)C(CC(=O)NC(c2ccccc2)c2ccccc2)CC(C(=O)N2CCOCC2)=C1C` (centres undefined), for which the “activity change, negative = inhibition” value is 3.69%.

On to `CN1CCN(S(=O)(=O)c2ccc(N3CCN(c4ccccc4O)CC3)c([N+](=O)[O-])c2)CC1`, for which the Potency is 10 µM (active).

Take `O=C(NCc1ccccc1)C1=C[C@@H](C2CCCCC2)C[C@@H](OCc2ccc(CO)cc2)O1`: the Potency was 10 µM (active).

For `CCN1CCN(CCNC(=O)c2ccc3c(c2)NC(=O)/C(=C\c2cccc(Cl)c2)S3)CC1`, the “activity change, negative = inhibition” value is -23.7%.

For the molecule `Cn1nc(-c2ccccc2)c(CSc2cccc(Cl)c2)c1Cl`, the Potency is 10 µM (active).

Consider `Oc1ccc(Br)cc1/C=N/Nc1ccccn1`, for which the Potency was 2.82 µM (active).

Take `CN(C)C(CNC(=O)c1cccc(S(=O)(=O)Nc2ccc(Br)cc2)c1)c1ccco1` (centres undefined): the Potency is 12.6 µM (active).

`COc1ccc(C)cc1N(CC(=O)N1CCC(C)CC1)S(=O)(=O)c1ccc(C)cc1`: the “activity change, negative = inhibition” value is -19.8%.

In the case of `Cc1cc(C)cc(NC(=O)CSCc2cnn(-c3ccccc3)c2-n2cccc2)c1`, the “activity change, negative = inhibition” value is 0%.

For `CNC[C@H]1OCc2cnnn2CCCC(=O)N([C@H](C)CO)C[C@@H]1C`, the “activity change, negative = inhibition” value is 26.7%.

Take `Nc1cc(=O)c2[nH]cnc2[nH]1`: the “activity change, negative = inhibition” value was 2.06%.

For `COc1cc(C=NC2CCCCC2)ccc1O`, the “activity change, negative = inhibition” value was 4.56%.

With `NC(=O)c1ccc(NC(=O)COC(=O)C(Cc2ccccc2)NC(=O)c2ccccc2)cc1` (centres undefined), the “activity change, negative = inhibition” value is 6.56%.

For the origin of these results see PubChem BioAssay AID624417 (National Center for Advancing Translational Sciences (NCATS), 2012).
